Assay outcomes deposited in PubChem BioAssay by National Center for Advancing Translational Sciences (NCATS).
NPSR antagonist: blocks cAMP signaling of the human neuropeptide S receptor; Q6W5P4; CHO-NPSR cells, cAMP TR-FRET, antagonist mode; Potency, µM (series often up to 38.3 µM), without a hit: at the highest dose activity change, negative = inhibition, most hits filed as inhibitors; 220,000 compounds, 1% hits; AID 1461; note: nearly all actives have a fitted effect of over 50% in size
VP16 counter: counter-screen for ROR gamma inhibitors: Gal4-VP16 reporter; Drosophila S2 Gal4-VP16 UAS-luciferase, luminescence, 20 h; Potency, µM (highest dose often 53.6 µM), for inactives: at the highest dose activity, negative = inhibition, hits mostly inhibitors; 310,000 compounds, 3.5% hits; AID 2546;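 note: Gal4-VP16 expression switched on by copper sulfate through the metallothionein promoter; nearly all actives have a fitted effect of over 50% in size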
RORg inh: inhibitors of mouse ROR gamma transcriptional activity | Drosophila S2 Gal4-RORgamma UAS-luciferase reporter, 20 h | AID 2551 | Potency, µM (highest dose often 53.6 µM), inactives show at the top dose activity change, negative = inhibition, actives largely listed as inhibitors | 310,000 compounds, 5.4% hits; note: nearly all actives have a fitted effect of over 60% in size
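Read-out: Photinus luciferase luminescence; inhibitors lower reporter signal. Insect Schneider cells with Gal4-ROR gamma fusion under metallothionein promoter, UAS reporter; 700 uM final copper sulfate induction, 20 hr, ambient temperature.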
B2AR arrestin: beta2AR (human) beta-arrestin recruitment activity; Potency, µM (doses to about 46.1 µM), for the others: at the highest dose activation, most hits filed as activators; AID 492947; 330,000 compounds, 0.02% hits; P07550; beta-arrestin recruitment to beta2AR, cell-based reporter;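 note: 0% = DMSO controls and full agonism = EC100 isoproterenol or metaproterenol; nearly all actives have a fitted effect of over 65% in size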
Target sequence (P07550 whole entry, looked up): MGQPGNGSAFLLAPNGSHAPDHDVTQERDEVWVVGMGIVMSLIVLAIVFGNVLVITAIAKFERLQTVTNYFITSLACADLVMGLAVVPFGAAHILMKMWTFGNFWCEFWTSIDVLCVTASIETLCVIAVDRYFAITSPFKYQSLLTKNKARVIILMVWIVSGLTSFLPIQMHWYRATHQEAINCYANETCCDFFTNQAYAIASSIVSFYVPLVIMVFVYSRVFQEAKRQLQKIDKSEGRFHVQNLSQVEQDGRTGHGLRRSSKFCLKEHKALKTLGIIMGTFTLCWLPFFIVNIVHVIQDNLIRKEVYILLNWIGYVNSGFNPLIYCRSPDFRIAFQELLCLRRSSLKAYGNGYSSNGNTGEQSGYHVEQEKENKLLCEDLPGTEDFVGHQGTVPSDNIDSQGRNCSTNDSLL
* marks the source's active call; other numbers are inactive results; ? = inconclusive; nt = not tested or not shown; [ ] = another dose, or the depositor's remark. Rows were chosen to be rich in hits. Some 5.7% of all compounds tested hit in one or more screens of this group. Calls come from the whole dose curve; as a rule, active = well fitted curve in the direction sought with a large enough effect; inconclusive = small, poorly fitted or top-dose-only effect, or another doubt; inactive = no such curve, though single readings can be large; an effect the other way counts as inactive or inconclusive. Unless noted, % is set by controls: 0 for no effect and ±100 for the full control effect; potency is the fitted concentration of half-maximal effect.

SMILES	NPSR antagonist	VP16 counter	RORg inh	B2AR arrestin
Oc1ccccc1-c1nnc(-c2ccc(C(F)(F)F)cc2)o1	-6.2%[46.1 µM]	6.31µM*	3.55µM*	-0.8%
COC(=O)C(C(=O)OC)C1O[C@@]23COCCC2(C)C3c2ccccc21 (some centres undefined)	nt	-2.7%[10 µM]	22.2%[10 µM]	nt
Cc1ccc(N(Cc2cc3cc(C)ccc3[nH]c2=O)S(=O)(=O)c2ccccc2)cc1	9.2%[46.1 µM]	-4.4%	15.6%	-0.1%
CCOC(=O)c1c(-c2ccc(C)o2)csc1NC(=O)CSc1nnnn1-c1ccccc1	?	7.94µM*	11.2µM*	-0.5%
Cc1ccc(Cl)cc1NC(=O)COC(=O)CC1CCCCC1	nt	nt	nt	-2.4%
CCOc1ccc2nc(NC(=O)Nc3ccccc3)sc2c1	-12.6%[46.1 µM]	?	-44.7%	-0.3%
CCSc1nnc(NC(=O)CSc2nnc(CNC(=O)c3ccc(OC)c(OC)c3)o2)s1	21.4%	?	17.8µM*	-0.5%
COc1ccc(NC(=O)c2nc(S(=O)(=O)Cc3cccc(C)c3)ncc2Cl)c(OC)c1	nt	7.94µM*	?	0.3%
Cc1ccc(NC(=S)NCc2ccc3c(c2)OCO3)cc1	8.7%	15.8µM*	12.6µM*	-0.5%
O=C(NNc1nc(-c2ccccc2)cs1)c1ccco1	3.0%	5.01µM*	3.55µM*	-0.1%
Brc1ccc(/C=C/C=N/Nc2nc3ccccc3s2)cc1	-11.7%[46.1 µM]	-2.6%	28.2%	5.7%
CC(OCc1ccccc1)C(NC(=O)OC(C)(C)C)C(=O)NC1COC2CC(n3ccc(=O)[nH]c3=O)OC12 (centres undefined)	nt	-13.7%	-0.7%	nt
COc1ccc(/C=N/NC(=O)c2[nH]c3ccc(Cl)cc3c2-c2ccccc2)c(C(=O)O)c1OC	nt	-4.8%	-8.0%	-0.8%
Cc1ccc(NC(=S)c2nc3ccccc3s2)cc1	-10.7%[46.1 µM]	2µM*	1µM*	0.2%
COCCN(C(=S)Nc1ccc(C)cc1C)C(C)c1cccs1 (centres undefined)	-41.7%	?	?	-0.1%
O=C1C[C@H](c2ccccc2Cl)N1S(=O)(=O)c1ccccc1[N+](=O)[O-]	nt	-5.7%	-1.6%	nt
COc1ccc(O)c(/C=N/Nc2nc3ccccc3[nH]2)c1	-17.7%	?	?	-0.2%
COCc1cc(=O)n2[nH]cc(-c3ccsc3)c2n1	nt	?	15.8µM*	0.4%
Cc1cc(-c2csc3nc[nH]c(=S)c23)cc(C)c1C	?	0.562µM*	0.316µM*	0.1%
Cc1ccc(C)c(S(=O)(=O)ON2C(=O)c3ccccc3C2=O)c1	-19.7%[46.1 µM]	11.2µM*	?	-0.3%
CCOC(=O)C1=C(C)N(C)C(=S)NC1c1cc(OC)ccc1OC (centres undefined)	-9.3%	?	14.1µM*	-0.1%
CCc1ccc(-c2nc(CSCC(=O)N3CCN(c4ncccn4)CC3)c(C)o2)cc1	8.0%[46.1 µM]	15.8µM*	15.8µM*	0.3%
COc1ccc(C(=O)Nc2c(Cl)cc(Cl)cc2C(=O)N2CCOCC2)cc1	2.8%	8.0%	-13.7%	-0.2%
Cc1cc(C)c2c(=O)n(CC(=O)Nc3ccc(Br)c(C)c3)sc2n1	-46.3%	?	12.6µM*	-0.2%
CCc1ccc(O)c(N=Cc2ccccc2O)c1	-21.6%[46.1 µM]	-28.3%	12.6µM*	0.3%
SMILES	NPSR antagonist	VP16 counter	RORg inh	B2AR arrestin
C=C(C)C(O)/C=C/C=C/c1ccccc1 (centres undefined)	nt	7.5%[10 µM]	31.3%[10 µM]	nt
O=C(O)[C@H](Cc1c[nH]c2ccccc12)N1C(=O)C2=CCCC=C2C1=O	nt	4.1%	-7.7%	nt
COc1cc(/C=C2\SC(=S)N(NC(=O)c3ccc(O)c(OC)c3)C2=O)ccc1O	nt	?	7.08µM*	0.9%
Cc1nc2cnc(N(C)C)nc2n(CCc2ccccc2)c1=O	nt	-2.9%	23.9%	nt
O=C(/C=C/Sc1ccccc1)c1ccc(Cl)cc1	?	14.1µM*	?	?
C/C(=N/N=C/c1ccccc1O)c1ccccc1O	nt	-11.5%	-26.5%	-0.9%
Cc1ccccc1CSCCNC(=O)c1ccccc1	-1.8%	7.1%	16.1%	0.0%
Cc1cccc(-n2cc(CN3CCN(Cc4nccn4C)CC3)c(-c3cccc(F)c3)n2)c1	32.6%	?	11.2µM*	-0.7%
CCCn1nc([N+](=O)[O-])c(C(C#N)c2nc3ccccc3s2)c(Cl)c1=O (centres undefined)	10µM*	?	-44.6%	0.4%
C=CCOc1cccc(C(=O)/C=C2/C(=O)Nc3ccccc32)c1	nt	?	12.6µM*	-0.2%
C=C1/C=C(\C)[C@](C)(O)C[C@H](O)CC(=O)[C@H](O)[C@@H](O)[C@H](C)C[C@H](C)OC(=O)/C(C)=C/CC/C=C/[C@@H]2O[C@H]2C[C@H](C)C1	nt	nt	nt	-0.7%
COc1ccc(-c2n[nH]c(=S)n2Cc2ccco2)cc1	-14.7%[46.1 µM]	?	15.8µM*	-0.2%
S=C(N/N=C1\CCc2ccccc21)NC1CCCCC1	-38.1%	5.62µM*	1µM*	-1.0%
Cc1cc(C)cc(NC(=S)N2CCC(c3nc4ccccc4s3)CC2)c1	-18.3%[46.1 µM]	11.2µM*	4.47µM*	0.4%
CN(Cc1ccccc1)S(=O)(=O)c1cccc2cccnc12	-22.9%[46.1 µM]	-0.2%	26.8%	0.3%
Cc1ccc(C(=O)Nc2ncc(Cc3ccc(SC(F)F)cc3)s2)cc1	-3.0%	?	12.6µM*	-0.4%
CCc1cc2c(N3CCN(C(=O)c4ccco4)CC3)ncnc2s1	10.3%	-7.3%	?	-0.3%
CCn1nnnc1NC(=O)c1cc(Cl)c(OC)c(Cl)c1	-9.6%	-6.3%	?	0.0%
Cc1cccnc1Nc1nc(-c2ccccc2)cs1	nt	nt	nt	0.1%
CCOC(=O)c1ccc(NC(=O)c2nc[nH]c2C(=O)NCCCCCNC(=O)OC(C)(C)C)cc1	?	?	11.2µM*	-1.1%
O=C(CSC(=S)N1CCCC1)NCCc1ccccc1	nt	nt	nt	0.3%
O=S1(=O)C=C(Sc2nnc(-c3ccccc3)o2)c2ccccc21	?	3.16µM*	1.78µM*	-0.4%
COc1ccc(-c2csc(NC(=S)NC(=O)c3ccccc3)n2)cc1Br	-2.2%	3.0%	-0.2%	-1.1%
O=C(NCCN1CCCC1)c1ccc(Br)cc1	nt	8.4%	-17.0%	-0.3%
CC(Oc1cccc2cccnc12)C(=O)N/N=C/c1ccccc1 (centres undefined)	1.9%	-0.7%	17.7%	-0.3%
Cc1c(CCC(=O)O)c(=O)oc2cc3oc4c(c3cc12)CCCC4	-14.8%	?	?	-0.7%
Cc1ccc(C)c(NC(=S)c2nc3ccccc3s2)c1	2.0%	0.708µM*	0.398µM*	0.0%
FC(F)(F)c1cc(-c2ccccc2)nc(N2CCCCC2)n1	-10.1%[46.1 µM]	-0.4%	11.3%	-0.2%
COc1cccc(-c2nc(NC3CCNCC3)c3ccccc3n2)c1	nt	-12.1%	0.2%	nt
COc1ccc(S(=O)(=O)N2Cc3ccccc3CC2C(=O)Nc2nccs2)cc1 (centres undefined)	-13.3%[46.1 µM]	1.2%	-40.3%	-0.5%
